# Measured values from PubChem BioAssay (NCATS).
# Results filed as inconclusive are left out. Entries that show only a call come without a potency. Calls of active or inactive are those of the source. The call rests on the fitted dose curve; in most records, active means well fitted inhibition curve with a large enough effect; inconclusive means small, poorly fitted or top-dose-only effect; inactive means flat fitted curve, though single readings scatter.
# Legend:
# Test in all cases: qHTS profiling for inhibitors of Plasmodium falciparum proliferation (AID 504749); further: nearly all actives have a fitted effect of over 60% in size
# Settings in all cases: P. falciparum in erythrocytes, SYBR Green DNA, 72 h; series mostly up to 28.7 µM
# [1] = system: HB3
# Method in brief: (§1)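 P. falciparum-infected erythrocytes (0.3% parasitemia, 2.5% hematocrit final) were exposed to compounds for 72 h at 37 C in 5% CO2, then lysed with SYBR Green buffer overnight at room temperature; parasite DNA fluorescence was normalized to artemisinin and DMSO controls.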
# [2] = system: ICS
# Method in brief: as §1
# [3] = system: JCK
# Method in brief: as §1
# [4] = system: N140
# Method in brief: as §1
# [5] = system: P93_24
# Method in brief: as §1
# [6] = system: P94_40
# Method in brief: as §1
# [7] = system: PC15
# Method in brief: as §1
# [8] = system: PC26
# Method in brief: as §1
# [9] = system: PC49
# Method in brief: as §1
# [10] = system: PAD
# Method in brief: as §1
# Potency means the concentration at half of the fitted maximal effect.
SMILES,Potency [1],Potency [2],Potency [3],Potency [4],Potency [5],Potency [6],Potency [7],Potency [8],Potency [9],Potency [10]
CC(C)c1ccc2oc3nc(N)c(C(=O)O)cc3c(=O)c2c1,inactive,inactive,inactive,inactive,inactive,inactive,inactive,inactive,inactive,–
C[C@H](Cn1cnc2c(N)ncnc21)OCP(=O)(O)O,inactive,inactive,inactive,inactive,inactive,inactive,inactive,inactive,inactive,inactive
c1ccc2[nH]c(-c3cscn3)nc2c1,inactive,inactive,inactive,inactive,inactive,inactive,inactive,–,inactive,inactive
O=C(CS(=O)Cc1ccco1)NCC=CCOc1cc(CN2CCCCC2)ccn1 (stereo unspecified),inactive,inactive,inactive,inactive,inactive,inactive,inactive,inactive,inactive,inactive
Nc1nc(Cl)nc2c1ncn2[C@H]1C[C@H](O)[C@@H](CO)O1,inactive,inactive,inactive,inactive,inactive,inactive,inactive,–,inactive,inactive
CC(C)(S)[C@@H](N)C(=O)O,inactive,inactive,inactive,inactive,inactive,inactive,inactive,inactive,inactive,inactive
O=C(O)c1cc(=O)c2c(OCC(O)COc3cccc4oc(C(=O)O)cc(=O)c34)cccc2o1,inactive,inactive,inactive,inactive,inactive,inactive,inactive,inactive,inactive,inactive
CNC[C@H](O)c1ccc(O)c(O)c1,inactive,inactive,inactive,inactive,inactive,inactive,inactive,inactive,inactive,inactive
O=C(NC(Cc1cc(=O)[nH]c2ccccc12)C(=O)O)c1ccc(Cl)cc1 (stereo unspecified),inactive,inactive,inactive,inactive,inactive,inactive,inactive,inactive,inactive,inactive
Cc1cc2c(s1)Nc1ccccc1N=C2N1CCN(C)CC1,inactive,inactive,inactive,inactive,inactive,inactive,inactive,–,inactive,inactive
CC1(C)NC(=O)N(c2ccc([N+](=O)[O-])c(C(F)(F)F)c2)C1=O,inactive,inactive,inactive,inactive,inactive,inactive,inactive,inactive,inactive,inactive
CCC1=C(C)CN(C(=O)NCCc2ccc(S(=O)(=O)NC(=O)NC3CCC(C)CC3)cc2)C1=O (stereo unspecified),inactive,inactive,inactive,inactive,inactive,inactive,inactive,inactive,inactive,inactive
COc1cc(OC)c(C(=O)CCCN2CCCC2)c(OC)c1,inactive,inactive,inactive,inactive,inactive,inactive,inactive,inactive,inactive,inactive
CCOC(=O)c1c(C)n(C)c2ccc(O)cc12,inactive,inactive,inactive,–,inactive,inactive,inactive,inactive,inactive,inactive
CCCOc1ccc2nc(NC(=O)OC)[nH]c2c1,inactive,inactive,inactive,inactive,inactive,inactive,inactive,inactive,inactive,inactive
CC1=C(C)C(=O)C(C(CCCCCC(=O)O)c2ccccc2)=C(C)C1=O (stereo unspecified),inactive,inactive,inactive,–,inactive,inactive,inactive,–,inactive,inactive
COc1cc2c(cc1OC)C1CC(=O)C(CC(C)C)CN1CC2 (stereo unspecified),inactive,inactive,inactive,inactive,inactive,inactive,inactive,inactive,inactive,inactive
Nc1ccc(S(N)(=O)=O)cc1,inactive,inactive,inactive,inactive,inactive,inactive,inactive,inactive,inactive,inactive
Cc1ccc(C)c(OCCCC(C)(C)C(=O)O)c1,inactive,inactive,inactive,inactive,inactive,inactive,inactive,inactive,inactive,inactive
COC1=C(OC)C(=O)C(CCCCCCCCCCO)=C(C)C1=O,inactive,inactive,inactive,inactive,inactive,–,inactive,inactive,inactive,inactive
C=C(c1ccc(C(=O)O)cc1)c1cc2c(cc1C)C(C)(C)CCC2(C)C,–,8.91 µM (active),inactive,inactive,inactive,inactive,inactive,inactive,inactive,inactive
Cc1c(C(=O)NN2CCCCC2)nn(-c2ccc(Cl)cc2Cl)c1-c1ccc(Cl)cc1,–,11.2 µM (active),inactive,8.91 µM (active),10 µM (active),11.2 µM (active),–,16.9 µM (active),–,–
CN(C)c1ccc2nc3ccc(=[N+](C)C)cc-3sc2c1,0.0224 µM (active),0.0071 µM (active),–,0.0562 µM (active),0.0316 µM (active),0.0447 µM (active),–,0.0675 µM (active),inactive,0.0316 µM (active)
O=C(O)CCNC(=O)c1ccc(N=Nc2ccc(O)c(C(=O)O)c2)cc1,–,inactive,inactive,inactive,inactive,inactive,inactive,inactive,inactive,inactive

SMILES,Potency [1],Potency [2],Potency [3],Potency [4],Potency [5],Potency [6],Potency [7],Potency [8],Potency [9],Potency [10]
NNc1nncc2ccccc12,3.98 µM (active),1.41 µM (active),–,–,3.98 µM (active),3.55 µM (active),–,–,inactive,–
O=c1oc2cc(O)ccc2s1,inactive,–,inactive,inactive,inactive,inactive,inactive,inactive,inactive,inactive
CN1CCC(=C2c3ccccc3CCc3sccc32)CC1,–,8.91 µM (active),–,–,–,–,–,–,8.91 µM (active),–
O=C(O)c1cn(-c2ccc(F)cc2)c2cc(N3CCNCC3)c(F)cc2c1=O,inactive,–,inactive,inactive,–,–,inactive,inactive,inactive,inactive
O=C(OC1C[C@H]2CC[C@@H](C1)[N+]21CCCC1)C(O)(c1ccccc1)c1ccccc1 (stereo partly specified),–,–,inactive,–,2.24 µM (active),4.47 µM (active),inactive,–,inactive,–
Cc1c(OCC(F)(F)F)ccnc1CS(=O)c1nc2ccccc2[nH]1 (stereo unspecified),inactive,–,inactive,inactive,inactive,inactive,inactive,inactive,inactive,inactive
Cc1ccc(NC(=O)c2ccc(CN3CCN(C)CC3)cc2)cc1Nc1nccc(-c2cccnc2)n1,–,11.2 µM (active),–,8.91 µM (active),10 µM (active),11.2 µM (active),–,15.1 µM (active),–,10 µM (active)
N=C(N)c1ccc2cc(OC(=O)c3ccc(N=C(N)N)cc3)ccc2c1,–,7.08 µM (active),inactive,–,–,–,–,–,–,inactive
Cc1cc(C2CCCCC2)n(O)c(=O)c1,–,3.55 µM (active),–,–,3.16 µM (active),–,3.16 µM (active),–,inactive,–
O=C1c2ccccc2-c2n[nH]c3cccc1c23,inactive,–,inactive,inactive,inactive,inactive,inactive,–,inactive,inactive
COCCCOc1ccnc(CS(=O)c2nc3ccccc3[nH]2)c1C (stereo unspecified),inactive,–,inactive,inactive,–,inactive,inactive,19 µM (active),inactive,–
CCC[C@@H]1C[C@@H](C(=O)N[C@@H]([C@H]2O[C@H](SC)[C@H](O)[C@@H](O)[C@H]2O)[C@@H](C)O)N(C)C1,–,–,inactive,–,–,–,inactive,–,inactive,inactive
CCCCCCCCOc1ccccc1C(=O)Nc1ccc(C(=O)OCC[N+](C)(CC)CC)cc1,–,8.91 µM (active),–,–,12.6 µM (active),–,–,–,–,–
Cc1cc(=O)c2c(O)c3c(O)cc(=O)c4c3c3c(cc(O)c1c23)C(C)(C)C=4O,2 µM (active),0.355 µM (active),–,1 µM (active),2.24 µM (active),2 µM (active),3.98 µM (active),–,7.94 µM (active),2.51 µM (active)
CN(c1nccc(=O)[nH]1)C1CCN(c2nc3ccccc3n2Cc2ccc(F)cc2)CC1,inactive,10 µM (active),inactive,–,inactive,–,–,–,inactive,inactive
CC[C@]1(O)C[C@H]2CN(CCc3c([nH]c4ccccc34)[C@@](C(=O)OC)(c3cc4c(cc3OC)N(C=O)[C@H]3[C@@](O)(C(=O)OC)[C@H](OC(C)=O)[C@]5(CC)C=CCN6CC[C@]43[C@@H]65)C2)C1,0.447 µM (active),0.1 µM (active),–,3.55 µM (active),–,3.16 µM (active),inactive,–,inactive,–
O=C1CCc2ccc(OCCCCN3CCN(c4cccc(Cl)c4Cl)CC3)cc2N1,–,11.2 µM (active),inactive,–,10 µM (active),–,–,inactive,inactive,–
CCc1nc(N)nc(N)c1-c1ccc(Cl)cc1,11.2 µM (active),–,inactive,inactive,inactive,inactive,inactive,–,inactive,inactive
CCCCC(CC)COC(=O)C(C#N)=C(c1ccccc1)c1ccccc1 (stereo unspecified),–,–,inactive,inactive,–,–,–,inactive,inactive,inactive
Cc1cc(=O)oc2cc(O)ccc12,–,–,2 µM (active),–,inactive,inactive,1.12 µM (active),–,–,inactive
Oc1ccc(OCc2ccccc2)cc1,inactive,–,inactive,inactive,inactive,inactive,inactive,inactive,inactive,inactive
Cc1nc(Nc2ncc(C(=O)Nc3c(C)cccc3Cl)s2)cc(N2CCN(CCO)CC2)n1,–,7.08 µM (active),inactive,14.1 µM (active),–,–,–,–,–,–
COC(=O)C1=C(C)NC(C)=C(C(=O)OCCCN2CCC(c3ccccc3)(c3ccccc3)CC2)C1c1cccc([N+](=O)[O-])c1 (stereo unspecified),8.91 µM (active),1.41 µM (active),–,5.01 µM (active),3.98 µM (active),4.47 µM (active),11.2 µM (active),6.01 µM (active),–,10 µM (active)
COc1ccc2cc([C@H](C)C(=O)O)ccc2c1,inactive,–,inactive,inactive,–,inactive,inactive,inactive,inactive,inactive
